# Experimental data as given in the supplement of paper PMC10849652.
# The full data set covers some 7,900 targets. This sample favours those with a hit. About 0.6% of all pairs of compound and target were hits. Unmarked numbers belong to inactive results.
# What was measured:
# Experiment in all cases: log2 fold change, soluble protein after heating vs DMSO (PISA); higher = thermal stabilisation; K562 cells, 10 uM, 30 min; active = over 0.2 and 3.5 SD of the protein, either way, in both replicates (recomputed)
# [1] = compound: COC1=CC=C(C=C1)CN2C=CC3=C2C=C(C=C3)C(=O)NO
# Method in brief: (§1)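 For each measurement, 10 μM compound was applied for 30 min to K562 cells at 2×10^6 cells/mL. Aliquots were heated for 3 min across 48°C-58°C, pooled, and extracted in PBS with 0.5% NP-40 at 4°C; the supernatant after 21,000xg for 90 min was soluble protein. This was quantified by TMTpro 16plex LC-MS/MS with channel sums equalised, and thermal stability was reported relative to control samples from duplicates, on a log2 fold-change scale.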
# filanesib = compound: CON(C)C(=O)N1N=C(c2cc(F)ccc2F)S[C@@]1(CCCN)c1ccccc1 [filanesib]
# Method in brief: as §1
# zotarolimus = compound: CO[C@H]1C[C@@H]2CC[C@@H](C)[C@@](O)(O2)C(=O)C(=O)N2CCCC[C@H]2C(=O)O[C@H]([C@H](C)C[C@@H]2CC[C@H](n3cnnn3)[C@H](OC)C2)CC(=O)[C@H](C)/C=C(\C)[C@@H](O)[C@@H](OC)C(=O)[C@H](C)C[C@H](C)/C=C/C=C/C=C/1C [zotarolimus]
# Method in brief: as §1
# idasanutlin = compound: COc1cc(C(=O)O)ccc1NC(=O)[C@@H]1N[C@@H](CC(C)(C)C)[C@](C#N)(c2ccc(Cl)cc2F)[C@H]1c1cccc(Cl)c1F [idasanutlin]
# Method in brief: as §1
# alisertib = compound: COc1cc(Nc2ncc3c(n2)-c2ccc(Cl)cc2C(c2c(F)cccc2OC)=NC3)ccc1C(=O)O [alisertib]
# Method in brief: as §1
# [2] = compound: COc1cc2nc(-c3cc(F)ccc3O)nc(N[C@@H]3CNC[C@H]3C(C)(C)O)c2cc1OC
# Method in brief: as §1
# gefitinib = compound: COc1cc2ncnc(Nc3ccc(F)c(Cl)c3)c2cc1OCCCN1CCOCC1 [gefitinib]
# Method in brief: as §1
# [3] = compound: COc1cccc2cc(-c3nc([C@H]4CC[C@H](C(=O)O)CC4)n4ncnc(N)c34)[nH]c12
# Method in brief: as §1
# lapatinib = compound: CS(=O)(=O)CCNCc1ccc(-c2ccc3ncnc(Nc4ccc(OCc5cccc(F)c5)c(Cl)c4)c3c2)o1 [lapatinib]
# Method in brief: as §1
# pictilisib = compound: CS(=O)(=O)N1CCN(Cc2cc3nc(-c4cccc5[nH]ncc45)nc(N4CCOCC4)c3s2)CC1 [pictilisib]
# Method in brief: as §1
# [4] = compound: CS(=O)(=O)c1ccc(-c2cnc(N)c(C(=O)Nc3ccccc3)n2)cc1
# Method in brief: as §1
# crizotinib = compound: C[C@@H](Oc1cc(-c2cnn(C3CCNCC3)c2)cnc1N)c1c(Cl)ccc(F)c1Cl [crizotinib]
# Method in brief: as §1
# [5] = compound: C[C@@H]1COCCN1C2=NC(=NC(=C2)C3(CC3)S(=O)(=O)C)C4=C5C=CNC5=CC=C4
# Method in brief: as §1
# [6] = compound: C[C@H](C1=CC=C(C=C1)C(=O)NC2=C3C=CNC3=NC=C2)N
# Method in brief: as §1
# duvelisib = compound: C[C@H](Nc1ncnc2nc[nH]c12)c1cc2cccc(Cl)c2c(=O)n1-c1ccccc1 [duvelisib]
# Method in brief: as §1
# gandotinib = compound: Cc1cc(Nc2cc(CN3CCOCC3)c3nc(C)c(Cc4ccc(Cl)cc4F)n3n2)n[nH]1 [gandotinib]
# Method in brief: as §1
# tozasertib = compound: Cc1cc(Nc2cc(N3CCN(C)CC3)nc(Sc3ccc(NC(=O)C4CC4)cc3)n2)n[nH]1 [tozasertib]
# Method in brief: as §1
# [7] = compound: Cc1cc(SCc2sc(-c3ccc(C(F)(F)F)cc3)nc2C)ccc1OCC(=O)O
# Method in brief: as §1
# doramapimod = compound: Cc1ccc(-n2nc(C(C)(C)C)cc2NC(=O)Nc2ccc(OCCN3CCOCC3)c3ccccc23)cc1 [doramapimod]
# Method in brief: as §1
# ispinesib = compound: Cc1ccc(C(=O)N(CCCN)[C@@H](c2nc3cc(Cl)ccc3c(=O)n2Cc2ccccc2)C(C)C)cc1 [ispinesib]
# Method in brief: as §1
# Chain of UniProt O15021 (O15021 whole entry, looked up): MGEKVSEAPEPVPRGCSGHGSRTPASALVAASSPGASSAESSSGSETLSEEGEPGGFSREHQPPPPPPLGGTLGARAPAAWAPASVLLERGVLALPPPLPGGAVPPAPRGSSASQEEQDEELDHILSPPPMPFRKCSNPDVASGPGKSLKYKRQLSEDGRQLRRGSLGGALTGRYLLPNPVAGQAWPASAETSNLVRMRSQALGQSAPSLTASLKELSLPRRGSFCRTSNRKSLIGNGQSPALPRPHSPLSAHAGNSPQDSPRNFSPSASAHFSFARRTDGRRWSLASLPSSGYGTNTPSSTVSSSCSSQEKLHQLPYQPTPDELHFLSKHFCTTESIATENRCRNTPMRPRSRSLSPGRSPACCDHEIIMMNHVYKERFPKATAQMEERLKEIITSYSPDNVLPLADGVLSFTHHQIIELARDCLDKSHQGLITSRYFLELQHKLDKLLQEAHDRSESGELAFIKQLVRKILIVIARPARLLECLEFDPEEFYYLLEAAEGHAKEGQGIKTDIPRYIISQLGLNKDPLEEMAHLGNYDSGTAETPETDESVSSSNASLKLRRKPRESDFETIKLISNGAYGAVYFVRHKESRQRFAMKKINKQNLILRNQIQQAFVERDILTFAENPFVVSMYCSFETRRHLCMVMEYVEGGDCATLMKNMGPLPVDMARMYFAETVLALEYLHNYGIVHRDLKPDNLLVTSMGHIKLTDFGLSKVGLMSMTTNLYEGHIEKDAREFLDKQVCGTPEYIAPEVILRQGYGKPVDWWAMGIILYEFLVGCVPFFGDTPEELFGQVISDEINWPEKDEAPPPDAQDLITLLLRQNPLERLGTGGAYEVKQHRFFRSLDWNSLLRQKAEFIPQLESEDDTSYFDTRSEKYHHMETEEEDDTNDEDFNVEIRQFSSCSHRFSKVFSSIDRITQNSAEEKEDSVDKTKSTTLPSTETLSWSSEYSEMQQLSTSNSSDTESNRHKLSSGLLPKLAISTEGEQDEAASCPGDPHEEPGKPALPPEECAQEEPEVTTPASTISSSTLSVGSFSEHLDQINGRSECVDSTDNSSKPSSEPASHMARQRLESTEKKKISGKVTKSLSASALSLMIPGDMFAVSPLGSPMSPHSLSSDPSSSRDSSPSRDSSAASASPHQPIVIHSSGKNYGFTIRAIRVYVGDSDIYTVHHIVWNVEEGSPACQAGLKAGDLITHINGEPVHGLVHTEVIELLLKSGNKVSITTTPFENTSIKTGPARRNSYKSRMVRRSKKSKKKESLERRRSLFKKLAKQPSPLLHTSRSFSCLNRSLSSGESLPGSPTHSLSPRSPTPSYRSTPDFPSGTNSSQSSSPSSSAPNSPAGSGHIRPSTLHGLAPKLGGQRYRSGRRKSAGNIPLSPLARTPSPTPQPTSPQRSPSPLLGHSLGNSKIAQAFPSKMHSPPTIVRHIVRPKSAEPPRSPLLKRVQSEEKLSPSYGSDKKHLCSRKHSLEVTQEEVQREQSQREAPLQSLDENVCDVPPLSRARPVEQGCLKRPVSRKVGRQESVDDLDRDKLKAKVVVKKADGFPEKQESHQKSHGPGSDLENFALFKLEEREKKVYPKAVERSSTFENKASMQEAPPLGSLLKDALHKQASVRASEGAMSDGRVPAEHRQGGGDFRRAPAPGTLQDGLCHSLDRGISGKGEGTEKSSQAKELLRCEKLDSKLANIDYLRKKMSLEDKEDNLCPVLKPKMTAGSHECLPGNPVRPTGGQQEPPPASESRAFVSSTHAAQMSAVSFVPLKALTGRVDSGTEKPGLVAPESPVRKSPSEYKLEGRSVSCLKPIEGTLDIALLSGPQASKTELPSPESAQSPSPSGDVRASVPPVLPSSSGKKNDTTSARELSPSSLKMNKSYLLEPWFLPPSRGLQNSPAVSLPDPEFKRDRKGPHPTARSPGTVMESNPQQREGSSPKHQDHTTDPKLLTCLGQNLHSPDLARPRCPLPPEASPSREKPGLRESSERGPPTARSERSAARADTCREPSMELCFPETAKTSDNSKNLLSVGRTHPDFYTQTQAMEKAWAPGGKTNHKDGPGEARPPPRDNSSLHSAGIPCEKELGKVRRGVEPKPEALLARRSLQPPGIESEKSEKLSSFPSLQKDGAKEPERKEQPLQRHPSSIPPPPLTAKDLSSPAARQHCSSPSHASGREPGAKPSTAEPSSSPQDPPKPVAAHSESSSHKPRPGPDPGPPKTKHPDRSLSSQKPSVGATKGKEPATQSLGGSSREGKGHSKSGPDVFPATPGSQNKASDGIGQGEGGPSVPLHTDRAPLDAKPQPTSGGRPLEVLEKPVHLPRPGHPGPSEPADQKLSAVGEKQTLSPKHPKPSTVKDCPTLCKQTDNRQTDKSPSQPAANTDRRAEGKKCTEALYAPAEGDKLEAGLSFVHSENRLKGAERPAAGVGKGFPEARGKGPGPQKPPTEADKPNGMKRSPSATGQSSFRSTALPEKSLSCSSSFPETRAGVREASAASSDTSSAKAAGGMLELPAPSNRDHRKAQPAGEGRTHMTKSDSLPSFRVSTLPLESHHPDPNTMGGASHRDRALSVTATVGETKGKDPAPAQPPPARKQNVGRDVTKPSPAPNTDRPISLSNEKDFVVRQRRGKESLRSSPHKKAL
# Chain of UniProt Q96AQ8 (Q96AQ8 whole entry, looked up): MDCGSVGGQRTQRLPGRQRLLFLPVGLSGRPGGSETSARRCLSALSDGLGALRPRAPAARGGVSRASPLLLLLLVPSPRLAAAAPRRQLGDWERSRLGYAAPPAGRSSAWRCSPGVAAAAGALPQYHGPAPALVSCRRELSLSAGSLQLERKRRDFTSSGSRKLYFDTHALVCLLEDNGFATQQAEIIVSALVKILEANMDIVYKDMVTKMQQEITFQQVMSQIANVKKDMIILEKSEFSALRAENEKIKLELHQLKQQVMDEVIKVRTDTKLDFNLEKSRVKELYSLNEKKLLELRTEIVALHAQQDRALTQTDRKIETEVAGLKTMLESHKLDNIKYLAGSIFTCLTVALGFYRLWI
# Chain of UniProt Q9HCC0 (Q9HCC0 whole entry, looked up): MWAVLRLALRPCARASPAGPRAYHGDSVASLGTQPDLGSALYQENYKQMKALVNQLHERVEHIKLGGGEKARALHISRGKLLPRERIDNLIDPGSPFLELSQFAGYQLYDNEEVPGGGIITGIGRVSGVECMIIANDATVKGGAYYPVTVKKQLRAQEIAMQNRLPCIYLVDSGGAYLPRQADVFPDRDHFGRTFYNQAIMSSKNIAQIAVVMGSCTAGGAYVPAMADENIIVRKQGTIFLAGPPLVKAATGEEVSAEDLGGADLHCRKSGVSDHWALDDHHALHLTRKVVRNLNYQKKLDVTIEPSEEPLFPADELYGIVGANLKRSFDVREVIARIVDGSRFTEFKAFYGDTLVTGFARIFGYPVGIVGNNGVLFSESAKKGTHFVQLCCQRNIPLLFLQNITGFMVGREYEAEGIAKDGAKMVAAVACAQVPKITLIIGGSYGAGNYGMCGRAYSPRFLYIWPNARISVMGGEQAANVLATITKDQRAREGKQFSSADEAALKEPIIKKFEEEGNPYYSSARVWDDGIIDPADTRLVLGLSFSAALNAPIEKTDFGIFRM
# Chain of UniProt P02545 (P02545 whole entry, looked up): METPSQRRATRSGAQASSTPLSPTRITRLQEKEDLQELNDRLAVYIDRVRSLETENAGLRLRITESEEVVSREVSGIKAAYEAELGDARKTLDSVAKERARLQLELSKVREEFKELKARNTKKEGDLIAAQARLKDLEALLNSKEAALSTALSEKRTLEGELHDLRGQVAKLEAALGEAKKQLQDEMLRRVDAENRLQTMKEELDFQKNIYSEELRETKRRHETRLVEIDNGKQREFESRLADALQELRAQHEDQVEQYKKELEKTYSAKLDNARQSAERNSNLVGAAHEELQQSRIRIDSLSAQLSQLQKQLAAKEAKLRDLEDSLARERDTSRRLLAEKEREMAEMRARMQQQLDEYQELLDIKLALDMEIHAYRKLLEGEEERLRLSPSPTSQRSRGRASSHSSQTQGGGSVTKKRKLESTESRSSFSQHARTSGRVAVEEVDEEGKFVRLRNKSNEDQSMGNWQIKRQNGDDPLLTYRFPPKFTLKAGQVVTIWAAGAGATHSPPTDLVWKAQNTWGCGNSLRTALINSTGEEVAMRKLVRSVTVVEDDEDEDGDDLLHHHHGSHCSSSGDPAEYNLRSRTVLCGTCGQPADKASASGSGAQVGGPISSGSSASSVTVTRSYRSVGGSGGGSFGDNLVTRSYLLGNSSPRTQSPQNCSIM
# Chain of UniProt P45984 (P45984 whole entry, looked up): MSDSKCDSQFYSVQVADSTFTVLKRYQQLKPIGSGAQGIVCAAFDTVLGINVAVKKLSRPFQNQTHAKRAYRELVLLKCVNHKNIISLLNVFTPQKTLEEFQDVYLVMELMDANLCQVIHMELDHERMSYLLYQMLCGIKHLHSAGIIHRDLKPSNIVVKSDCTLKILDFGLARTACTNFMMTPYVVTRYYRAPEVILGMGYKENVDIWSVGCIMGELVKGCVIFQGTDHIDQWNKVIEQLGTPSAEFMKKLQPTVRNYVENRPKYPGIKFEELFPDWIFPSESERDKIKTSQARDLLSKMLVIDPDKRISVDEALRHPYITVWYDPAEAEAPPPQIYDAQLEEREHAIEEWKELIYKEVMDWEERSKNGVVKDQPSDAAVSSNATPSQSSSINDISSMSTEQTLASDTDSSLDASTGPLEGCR
# Chain of UniProt P43362 (P43362 whole entry, looked up): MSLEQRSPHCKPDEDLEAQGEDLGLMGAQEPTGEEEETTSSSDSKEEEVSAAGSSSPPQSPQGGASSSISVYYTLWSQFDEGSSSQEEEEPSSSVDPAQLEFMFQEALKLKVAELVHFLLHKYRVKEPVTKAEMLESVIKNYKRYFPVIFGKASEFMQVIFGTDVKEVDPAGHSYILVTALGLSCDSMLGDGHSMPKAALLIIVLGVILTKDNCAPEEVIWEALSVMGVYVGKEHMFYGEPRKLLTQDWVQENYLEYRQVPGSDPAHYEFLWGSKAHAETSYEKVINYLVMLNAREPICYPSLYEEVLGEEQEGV
Target,log2 fold change [1],log2 fold change (filanesib),log2 fold change (zotarolimus),log2 fold change (idasanutlin),log2 fold change (alisertib),log2 fold change [2],log2 fold change (gefitinib),log2 fold change [3],log2 fold change (lapatinib),log2 fold change (pictilisib),log2 fold change [4],log2 fold change (crizotinib),log2 fold change [5],log2 fold change [6],log2 fold change (duvelisib),log2 fold change (gandotinib),log2 fold change (tozasertib),log2 fold change [7],log2 fold change (doramapimod),log2 fold change (ispinesib)
LRPPRC (UniProt P42704),0.303,-0.788,-0.02,0,0.207,-0.638,-0.189,0.119,-0.091,-0.119,0.025,-0.822,0.154,0.065,0.059,-0.175,0.213,0.481,-0.172,-0.416
MAPK9 (UniProt P45984),-0.004,-0.01,-0.022,-0.062,-0.072,0.043,0.009,0.001,-0.039,0.075,0.006,-0.042,0.054,-0.068,0.023,-0.018,-0.013,-0.041,0.145,0.01
MCUR1 (UniProt Q96AQ8),-0.042,0.019,-0.002,-0.13,0.009,0.181,0.009,0.052,-0.009,0.087,0.041,0.082,0.1,0.044,0.06,-0.021,0.043,-0.017,-0.002,0.255
MAST4 (UniProt O15021),-0.023,-0.114,0.035,-0.103,-0.073,-0.283,-0.031,0.019,0.046,-0.036,-0.041,-0.188,0.064,-0.114,0.091,-0.301,-0.03,0.053,-0.088,0.007
MCCC2 (UniProt Q9HCC0),0.137,-0.07,0,-0.033,-0.057,-0.022,0.006,0.083,0.001,-0.031,-0.004,0.028,0.027,-0.053,0.054,0.051,-0.011,-0.022,0,0.047
LMNA (UniProt P02545),-0.093,0.088,0.018,0.093,0.096,-0.112,-0.014,0,0.028,0.008,-0.054,0.064,0.102,-0.231 (active),-0.013,-0.098,0.069,-0.035,0.018,0.214 (active)
MAGEA9 (UniProt P43362),-0.246,0.003,0.015,0.087,0.057,0.024,0.034,0.033,-0.018,-0.018,0.005,0.008,0.082,-0.028,0.12,-0.095,0.168,-0.029,0,-0.001
LEO1 (UniProt Q8WVC0),-0.038,0.021,0.175,0.023,-0.08,-0.035,0.009,-0.034,-0.032,0.009,0.092,0.026,-0.202,-0.126,0.008,-0.031,0.114,-0.008,0.071,0.052
